DT40 TDP1 CPT: growth inhibition of DT40 Tdp1-/-;hTDP1 cells with camptothecin (screen for TDP1 inhibitors); chicken DT40 Tdp1-/-;hTDP1 cells + 20 nM CPT, ATP luminescence, 48 h; Potency, µM (top dose mostly 46.2 µM), usual class: inhibitors; 420,000 compounds, 12% hits; also: nearly all actives have a fitted effect of over 55% in size
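Chicken DT40 Tdp1-/- cells stably complemented with human TDP1 were seeded at 400 cells/well in medium containing 20 nM camptothecin, exposed to pin-transferred compounds, and grown at 37 °C for at least 48 hr. Viability was read as ATP luminescence.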
IL-1B inflam inh: inhibitors of inflammasome signaling (IL-1 beta secretion). activity change, % at 57.5 µM. 360,000 compounds, 4.7% hits. THP-1 LPS/ATP IL-1B secretion, AlphaLISA, 16 h; hits give low values; in the data active = activity change below about -50%; inconclusive = mostly about -30% to -49%
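THP-1 cells pretreated 1 hr with compounds (up to 57.5 uM final), then stimulated with LPS (250 ng/mL final) plus ATP (1.25 mM final); secreted IL-1B measured by AlphaLISA after 16 hr, decreased signal indicating inhibition.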
TDP1 inh: TDP1 (human) enzyme inhibition; Q9NUW8; recombinant TDP1, AlphaScreen DNA substrate cleavage; Potency, µM (titrated, usually from 130 µM), actives largely listed as inhibitors; 350,000 compounds, 0.28% hits; AID 485290; also: nearly all actives have a fitted effect of over 40% in size
Target sequence (Q9NUW8 whole entry, looked up): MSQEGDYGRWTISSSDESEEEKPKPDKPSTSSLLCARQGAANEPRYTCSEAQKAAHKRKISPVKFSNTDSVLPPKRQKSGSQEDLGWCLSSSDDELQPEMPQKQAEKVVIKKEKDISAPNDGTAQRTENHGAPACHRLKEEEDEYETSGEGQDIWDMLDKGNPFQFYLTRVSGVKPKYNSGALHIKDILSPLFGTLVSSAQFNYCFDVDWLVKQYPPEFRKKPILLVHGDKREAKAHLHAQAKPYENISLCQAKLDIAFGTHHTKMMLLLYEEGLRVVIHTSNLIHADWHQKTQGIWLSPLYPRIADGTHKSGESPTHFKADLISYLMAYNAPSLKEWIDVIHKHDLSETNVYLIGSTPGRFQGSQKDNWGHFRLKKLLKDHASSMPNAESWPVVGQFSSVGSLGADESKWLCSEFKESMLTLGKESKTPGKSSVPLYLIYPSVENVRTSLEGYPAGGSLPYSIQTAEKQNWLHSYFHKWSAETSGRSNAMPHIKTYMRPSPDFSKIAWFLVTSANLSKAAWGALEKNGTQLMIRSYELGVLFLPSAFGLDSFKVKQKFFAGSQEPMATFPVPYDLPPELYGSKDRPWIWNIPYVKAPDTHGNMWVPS
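Steps: enzyme plus compound, 15 min RT; add biotin/phosphotyrosine-FITC oligonucleotide (15 nM final), react 5 min; add donor/acceptor beads (10 ug/ml final), 10 min; read AlphaScreen. Tdp1 at 1 nM final.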
HepG2 tox: counter-screen for TGF-b inhibitors: cytotoxicity in HepG2 cells; Potency, µM (doses to about 46.1 µM), most hits filed as cytotoxic; AID 588856; HepG2 CAGA-GFP viability, ATP luminescence, 18 h; 410,000 compounds, 0.76% hits
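CellTiter-Glo luminescence gave cytotoxicity after 18 hours at 37 degrees C. The cells were HepG2 CAGA-GFP in 1% FBS DMEM, stimulated with 500 pg/mL TGF-beta after compound addition. %Activity was normalised to no-cell wells (complete cell-killing) and DMSO (no toxicity), and curves were fitted and classified.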
TGFb inhibitor: inhibitors of TGF-b signaling | HepG2 CAGA-GFP TGF-b/SMAD3 reporter, GFP fluorescence, 18 h; TGF-beta stimulated, 500 pg/mL final | Potency, µM (doses to about 46.1 µM), most hits filed as inhibitors | 410,000 compounds, 1.2% hits; also: nearly all actives have a fitted effect of over 65% in size
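Smad-responsive CAGA-GFP expression was quantified in HEPG2 cells exposed to compounds and 500 pg/mL final TGF-beta for 18 h at 37 degrees C; unstimulated wells defined full inhibition.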
TDP1 cell noCPT: qHTS for Inhibitors of human tyrosyl-DNA phosphodiesterase 1 (TDP1): qHTS in cells in absence of CPT; DT40 Tdp1-/- hTDP1 cells, no CPT, ATP luminescence, 48 h; Potency, µM (top dose mostly 46.2 µM), most hits filed as inhibitors; 420,000 compounds, 15% hits; AID 686978, 2013; also: nearly all actives have a fitted effect of over 55% in size
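Growth kinetics read by CellTiter-Glo luminescence after ≥48 hr at 37 °C. Cells: DT40 Tdp1-/- stably carrying human TDP1, 400 per well, compound exposure in the absence of CPT (DMSO vehicle).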
Numbers stand for hits; - = inactive; ? = inconclusive; . = not tested or not shown. In the library only some 19% were active in any assay of this set; here they are far more common. Unless noted, calls follow the shape of the dose curve; as a rule, active = well fitted curve in the direction sought with a large enough effect; inconclusive = small, poorly fitted or top-dose-only effect, or another doubt; inactive = no such curve, though single readings can be large; an effect the other way counts as inactive or inconclusive.

SMILES	DT40 TDP1 CPT	IL-1B inflam inh	TDP1 inh	HepG2 tox	TGFb inhibitor	TDP1 cell noCPT
CCCCCCCCNc1ncnc2[nH]ncc12	4.6µM	-	.	-	-	3.7µM
Cc1ccc(-c2cc(C(=O)N/N=C/c3c(C)nn(C)c3C)c3ccccc3n2)cc1C	11.6µM	-50.7	-	-	?	10.3µM
CCCc1cc(=O)[nH]c(SCc2nc(-c3ccccc3)no2)n1	-	.	-	-	-	-
Cc1ccc(S(=O)(=O)c2nc(-c3cccs3)oc2SC(C)c2ccccc2)cc1 (centres undefined)	?	.	-	-	-	?
CCCNC(=O)C12CCC(C)(c3nc4cc(C)c(C)cc4nc31)C2(C)C (centres undefined)	18µM	-	-	-	-	23µM
NC(=O)CNC(=O)c1ccc(Cl)cc1	-	-	-	-	-	-
C#Cc1ccc(NC(=O)C2(C)CCN2C(=O)C2(c3ccccc3)CC2)cc1 (centres undefined)	?	-	.	-	-	?
CCOC(=O)c1cc2c(ccn2C)n1Cc1cc(C)ccc1C	?	-	-	-	-	?
CCOC(=O)CCCCC(=O)c1[nH]c(=O)[nH]c1C[n+]1ccc(C)cc1	-	?	-	-	?	-
C/C(O)=C(\C#N)c1nnc2n1CCCCC2	-	-	-	-	-	-
Cc1occc1-c1nnc(SCC(=O)N2CCc3ccccc32)o1	16µM	-	-	-	-	21µM
O=C(Nc1ccc(Br)c(C(F)(F)F)c1)c1ccccc1	21µM	-	-	-	?	23µM
O=C(/C=C/c1ccco1)Nc1ccc2nc3n(c(=O)c2c1)CCCC3	?	-51.1	-	-	-	-
O=C(CSc1nc2ccccc2s1)NC1CCCC1	-	-	-	-	-	-
Cc1nc2ccccc2n1CCOc1ccc(F)cc1	?	-	-	-	-	18µM
COc1ccc(NC(=O)c2cc(-c3ccc(C)o3)nc3ccccc23)cc1OC	18µM	?	-	-	-	16µM
CCN1CCN(c2cc(=O)n(Cc3ccc(F)cc3)c(=O)[nH]2)CC1	-	-	-	-	-	-
Cc1cc(C(=O)CN2C(=O)C(=O)N(Cc3ccco3)C2=O)c(C)n1CCc1ccc(F)cc1	21µM	-	-	-	-	?
CC(C)c1nn2c(=O)cc(COC(=O)c3ccc(NC(=O)c4ccccc4Cl)cc3)nc2s1	?	.	-	-	?	?
Cc1cc(C)cc(NS(=O)(=O)c2ccc3[nH]cc(C(=O)N4CCCCCC4)c(=O)c3c2)c1	-	.	-	-	-	-
CCn1c(C)nc2cc(C(=O)NNC(=S)NC(=O)c3ccccc3)ccc21	?	-	-	-	-	23µM
Cc1ccc(C)n1-c1nnc(N2CCCC(C(=O)Nc3ccccc3Br)C2)s1 (centres undefined)	?	.	-	-	.	?
CC1C/C(=C\c2cccnc2)C(=O)/C(=C/c2cccnc2)C1 (centres undefined)	0.82µM	-101	-	16µM	?	0.73µM
Cn1cc(S(=O)(=O)N2CCCCCC2)cc1C(=O)Nc1ccc(Cl)c(C(F)(F)F)c1	-	.	-	-	-	-
CCC(CC)c1nn2c(=O)cc(COc3ccc(NC(=O)c4ccccc4C)cc3)nc2s1	?	.	-	-	-	2.3µM

High-throughput results (PubChem)
